This is an account of results in PubChem BioAssay (Tox21).

Several values for one entry are separate records, joined by “and”; a condition that tells them apart may be missing. Equal entries are not always repeated. Values without a mark were called inactive. Inconclusive results are not listed. Activity calls are given as the source filed them. Unless noted, the call rests on the fitted dose curve; in most records, active means well fitted curve in the direction sought with a large enough effect in the repeat runs; inconclusive means weak or mixed curves; inactive means no such curve, though single readings can be large; an effect the other way counts as inactive or inconclusive.

Experiment [1] concerns the target Estrogen receptor (Homo sapiens) (UniProt P03372). Description: qHTS assay to identify small molecule antagonists of the estrogen receptor alpha (ER-alpha) signaling pathway using the BG1 cell line in the presence of 0.1 nM 17-beta-estradiol (AID 1259244). Further: nearly all actives have a fitted effect of over 50% in size. Further: potency means the concentration at half of the fitted maximal effect. The method in brief:
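Antagonist mode: compounds in DMSO are pinned onto VM7Luc4E2 reporter cells, 0.1 nM final 17beta-estradiol is added, and after 22 h at 37C luciferase luminescence is measured with ONE-Glo.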
In general terms: qHTS replaces the single test concentration by a dilution series.

A short description of experiment [2]: qHTS assay to identify small molecule HDAC inhibitors (AID 1259364). Further: potency means the concentration at half of the fitted maximal effect.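 Further: wild-type HCT-116 cells with endogenous class I/II HDAC activity; nearly all actives have a fitted effect of over 45% in size.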 On activity change, negative = inhibition: top concentration of the series differs between compounds. Summed up: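 Cells (HCT-116, wild type) are seeded at 1,500 per well, incubated overnight, treated with compound in DMSO for 2 hr, then developed with HDAC-Glo I/II reagent for 30 min at room temperature.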
A short description of experiment [3]: qHTS assay to identify small molecule HDAC inhibitors - cell viability counter screen (AID 1259365). Further: series mostly up to about 92 µM; nearly all actives have a fitted effect of over 50% in size. Summed up:
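Wild-type HCT-116 cells, 1,500/well, cultured overnight, then compound-treated 2 h at 37 C. Viability measured as ATP luminescence with CellTiter-Glo after 30 min at room temperature.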

Experiment [4] can be described thus: qHTS assay to identify small molecule agonists of the sonic hedgehog signaling (Shh) pathway - cell viability counter screen (AID 1259366). Further: nearly all actives have a fitted effect of over 50% in size. Further: potency means the concentration at half of the fitted maximal effect. The method in brief:
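NIH/3T3-derived Gli1-Luc reporter cells, 2,000 per well, received compound after 4 h and were treated about 23 h at 37C. Viability measured in the same wells by CellTiter-Fluor fluorescence after 1 h.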

Experiment [5] is described as follows: qHTS assay to identify small molecule antagonists of the sonic hedgehog signaling (Shh) pathway - cell viability counter screen (AID 1259367). Further: nearly all actives have a fitted effect of over 55% in size. Further: potency means the concentration at half of the fitted maximal effect. The method in brief: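 Tox21 library chemicals were tested on a Gli1-Luc NIH/3T3 clone (2,000 cells/well) stimulated by conditioned medium; viability was quantified as fluorescence from CellTiter-Fluor reagent added at 23 hr.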

A short description of experiment [6]: qHTS assay to identify small molecule agonists of the sonic hedgehog signaling (Shh) pathway (AID 1259368; calls by dose curve;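 further: NIH/3T3-derived 3T3Gli1-Luc cells carrying a stable Gli1-driven firefly luciferase reporter; series mostly up to about 92 µM; nearly all actives have a fitted effect of over 15% in size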). Summed up:
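Cells of a mouse NIH/3T3 clone stably expressing luciferase under the Gli1 transcriptional response element are exposed to test chemicals for 24 hr at 37 C. Pathway activation is detected as a rise in luminescence.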

The nature of experiment [7]: qHTS assay to identify small molecule antagonists of the sonic hedgehog signaling (Shh) pathway (AID 1259369; calls by dose curve; further: nearly all actives have a fitted effect of over 45% in size; further: potency means the concentration at half of the fitted maximal effect). The method in brief: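 Cells are plated and held 4hr at 37 C, compounds (DMSO) are pinned in, conditioned medium is added to stimulate the pathway, and after 24hr luciferase reagent is added for 30min before luminescence is read.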
Experiment [8] addresses Estrogen receptor beta (Homo sapiens) (UniProt Q92731). The experiment can be described thus: qHTS assay to identify small molecule agonists of the estrogen receptor beta (ER-beta) signaling pathway (AID 1259377; active means well fitted activation curve with a large enough effect in the signal ratio in the repeat runs, not every such curve was filed as active; the % refers to the signal ratio). Summed up:
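ER-beta-UAS-bla HEK293T cells in medium with 2% charcoal-stripped FBS were exposed to compounds for 16 h at 37C. Beta-lactamase reporter activity was read as fluorescence after 2 h with LiveBLAzer B/G FRET substrate at room temperature.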
On the % scale 0 is the no-effect control and ±100 the full control effect.

Sequence of Estrogen receptor (Homo sapiens) (P03372 whole entry, looked up): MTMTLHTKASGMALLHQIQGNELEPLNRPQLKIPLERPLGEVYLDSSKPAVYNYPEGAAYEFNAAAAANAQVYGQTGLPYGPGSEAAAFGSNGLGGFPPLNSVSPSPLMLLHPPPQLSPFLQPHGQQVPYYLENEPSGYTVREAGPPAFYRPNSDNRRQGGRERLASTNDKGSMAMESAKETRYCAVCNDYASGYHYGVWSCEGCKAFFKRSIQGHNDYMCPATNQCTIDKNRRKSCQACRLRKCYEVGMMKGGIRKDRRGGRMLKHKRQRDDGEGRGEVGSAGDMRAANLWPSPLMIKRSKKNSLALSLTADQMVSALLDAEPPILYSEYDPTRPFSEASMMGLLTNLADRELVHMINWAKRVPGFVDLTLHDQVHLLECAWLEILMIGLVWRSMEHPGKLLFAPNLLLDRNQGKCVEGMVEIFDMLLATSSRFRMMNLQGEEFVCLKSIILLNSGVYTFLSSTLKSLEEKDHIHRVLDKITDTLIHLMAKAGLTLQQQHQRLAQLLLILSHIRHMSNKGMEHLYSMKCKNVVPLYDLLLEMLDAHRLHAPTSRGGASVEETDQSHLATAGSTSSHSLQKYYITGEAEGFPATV
Sequence of Estrogen receptor beta (Homo sapiens) (Q92731 whole entry, looked up): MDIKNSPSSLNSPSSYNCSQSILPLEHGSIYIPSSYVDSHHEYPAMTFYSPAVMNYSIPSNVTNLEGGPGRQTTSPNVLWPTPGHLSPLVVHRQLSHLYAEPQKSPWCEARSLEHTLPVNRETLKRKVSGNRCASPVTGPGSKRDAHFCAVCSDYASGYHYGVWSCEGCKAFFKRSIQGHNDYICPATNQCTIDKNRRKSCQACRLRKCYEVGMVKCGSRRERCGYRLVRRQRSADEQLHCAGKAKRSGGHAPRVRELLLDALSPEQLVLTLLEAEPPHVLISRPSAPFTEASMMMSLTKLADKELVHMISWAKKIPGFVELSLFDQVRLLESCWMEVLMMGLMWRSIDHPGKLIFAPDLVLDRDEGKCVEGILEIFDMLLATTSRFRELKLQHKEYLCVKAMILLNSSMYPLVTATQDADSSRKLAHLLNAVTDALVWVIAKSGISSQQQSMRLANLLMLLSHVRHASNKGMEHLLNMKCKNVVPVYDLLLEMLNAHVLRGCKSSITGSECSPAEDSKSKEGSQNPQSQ

With `CC1=CCC(=O)O1`, the Potency result in experiment [1], in experiment [2], in experiment [3], in experiment [4], in experiment [5] and in experiment [6] was “inactive” each time. Further, the Potency entry in experiment [7] and in experiment [8] was “inactive” throughout.

With `Cn1cnc2ncnc(N)c21`, the Potency entry in experiment [1], in experiment [2], in experiment [3], in experiment [4], in experiment [5] and in experiment [6] was “inactive” throughout. Further, the Potency entry in experiment [7] and in experiment [8] was “inactive” in each case.

Regarding `Cc1cncc(C)c1`, the Potency entry in experiment [1], in experiment [2], in experiment [3], in experiment [4], in experiment [5] and in experiment [6] was “inactive” each time. Also, the Potency entry in experiment [7] and in experiment [8] was “inactive” each time.

Take `CCCCCCCC(C)=O`: the Potency entry in experiment [1], in experiment [2], in experiment [3], in experiment [4], in experiment [5] and in experiment [6] was “inactive” each time. For the same molecule, the Potency result in experiment [7] and in experiment [8] was “inactive” throughout.

Take `CS(C)(=O)=O`: the Potency result in experiment [1], in experiment [2], in experiment [3], in experiment [4], in experiment [5] and in experiment [6] was “inactive” throughout. Also, the Potency entry in experiment [7] and in experiment [8] was “inactive” in each case.

For `CCN(CC)CCCN(c1ccccc1)C1Cc2ccccc2C1`, the Potency result in experiment [1], in experiment [2], in experiment [3], in experiment [4], in experiment [5] and in experiment [6] was “inactive” each time. Moreover, the Potency entry in experiment [8] is “inactive”. Also, in experiment [7], the Potency is 15 µM (active).

For the molecule `Brc1ccccn1`, the Potency entry in experiment [1], in experiment [2], in experiment [3], in experiment [4], in experiment [5] and in experiment [6] was “inactive” each time. The Potency entry in experiment [7] and in experiment [8] was “inactive” in each case.

As to `CCCCCCCCCCOCC(O)CN` (stereo unspecified), the Potency result in experiment [1], in experiment [2], in experiment [3], in experiment [5] and in experiment [6] was “inactive” throughout. In addition, in experiment [7], the Potency is 11.9 µM (active).

As to `CC(C)(C)C1=CC(=O)C=C(C(C)(C)C)C1=O`, the Potency entry in experiment [1], in experiment [2], in experiment [3], in experiment [4], in experiment [5] and in experiment [6] was “inactive” in each case. Further, the Potency result in experiment [7] and in experiment [8] was “inactive” throughout.

Take `Cc1cc(C)c(C=O)c(C)c1`: the Potency result in experiment [1], in experiment [2], in experiment [3], in experiment [5], in experiment [6] and in experiment [7] was “inactive” in each case.

Regarding `CCN(CC)c1cccc(C)c1`, the Potency result in experiment [1], in experiment [2], in experiment [3], in experiment [4], in experiment [5] and in experiment [6] was “inactive” in each case. Further, in experiment [7], the Potency result was “inactive”.

As for `CN(C)c1ccc(N=Nc2ccccc2C(=O)O)cc1`, the Potency result in experiment [1], in experiment [3], in experiment [6] and in experiment [8] was “inactive” throughout. In addition, the Potency in experiment [2] was 8.63 µM (active); in experiment [4] it was 21.7 µM (active); in experiment [5], 24.3 µM (active); in experiment [7] it was 2.17 µM (active).

On to `CCOC(=O)N1CCC(=C2c3ccc(Cl)cc3CCc3cccnc32)CC1`, for which the Potency in experiment [1] is 61.1 µM (active); in experiment [4], 61.1 µM (active); in experiment [7] it was 43.3 µM (active) and 13.3 µM (active). Moreover, the Potency result in experiment [2], in experiment [3], in experiment [5], in experiment [6] and in experiment [8] was “inactive” each time.

Turning to `COC(=O)CC(C)CCC=C(C)C` (stereo unspecified), the Potency entry in experiment [1], in experiment [2], in experiment [3], in experiment [4], in experiment [5] and in experiment [6] was “inactive” throughout. Also, the Potency result in experiment [8] was “inactive”.

As for `Clc1nc2ccccc2s1`, the Potency entry in experiment [1], in experiment [2], in experiment [3], in experiment [4], in experiment [5] and in experiment [6] was “inactive” in each case. For the same molecule, the Potency entry in experiment [7] is “inactive”.

Consider `CCc1cccc(CC)c1N(COC)C(=O)CS(=O)(=O)O`, for which the Potency entry in experiment [1], in experiment [2], in experiment [3], in experiment [4], in experiment [5] and in experiment [6] was “inactive” in each case. Besides, the Potency entry in experiment [7] and in experiment [8] was “inactive” throughout.

As to `CCc1ccc(O)c(C(C)(C)C)c1`, the Potency result in experiment [1], in experiment [2], in experiment [3], in experiment [4], in experiment [5] and in experiment [6] was “inactive” in each case. The Potency entry in experiment [7] and in experiment [8] was “inactive” in each case.

As for `C=CC(=C)CC/C=C(\C)CCC=C(C)C`, the activity change, negative = inhibition in experiment [1] was 3.24% [at 19 µM]; in experiment [2], 8.2% [at 19 µM]. Further, the activity change, negative = cytotoxicity in experiment [3] is 3.69% [at 19 µM]. The values for the viability change, negative = cytotoxic in experiment [4] and in experiment [5] were -6.51% [at 19 µM] and -4.46% [at 19 µM], respectively. Further, the activity change in experiment [6] is 0.047% [at 18.9 µM, stronger effect = higher value]. The activation in experiment [8] is 1.85% [at 19 µM].

For `CCc1cccc(C)c1`, the Potency result in experiment [1], in experiment [2], in experiment [3], in experiment [5], in experiment [6] and in experiment [7] was “inactive” each time.

Regarding `O=C=NCc1cccc(CN=C=O)c1`, the activity change, negative = inhibition in experiment [1] was 2.93% [at 19 µM]; in experiment [2], 3.12% [at 19 µM]; in experiment [7], 11.1% [at 19 µM]. In addition, the activity change, negative = cytotoxicity in experiment [3] was 0.277% [at 19 µM]. Moreover, the figures for the viability change, negative = cytotoxic in experiment [4] and in experiment [5] were 4.73% [at 19 µM] and -1.32% [at 19 µM], respectively. Besides, in experiment [6], the activity change is -1.18% [at 18.9 µM, stronger effect = higher value].

`C[C@]12CC[C@H]3C(=CCc4cc(O)ccc43)[C@@H]1CCC2=O`: the Potency entry in experiment [1], in experiment [2], in experiment [3], in experiment [4] and in experiment [6] was “inactive” in each case. The Potency in experiment [7] is 21.7 µM (active).

On to `CCc1c(C(=O)O)c(=O)cnn1-c1ccc(Cl)cc1`, for which the Potency result in experiment [1], in experiment [2], in experiment [3], in experiment [4], in experiment [5] and in experiment [6] was “inactive” throughout. Further, the Potency entry in experiment [7] and in experiment [8] was “inactive” in each case.

In the case of `CC(=O)c1ccccc1N`, the Potency entry in experiment [1], in experiment [2], in experiment [3], in experiment [4], in experiment [5] and in experiment [6] was “inactive” throughout. For the same molecule, the Potency entry in experiment [7] and in experiment [8] was “inactive” each time.

Turning to `c1ccc(Nc2cccc3ccccc23)cc1`, the Potency result in experiment [1], in experiment [2], in experiment [3], in experiment [4], in experiment [5] and in experiment [6] was “inactive” in each case. Further, the Potency entry in experiment [8] is “inactive”. Moreover, the Potency in experiment [7] is 30.6 µM (active).

With `CCCCCCCCCCCCOC(=O)c1cc(O)c(O)c(O)c1`, the Potency in experiment [1] is 30.5 µM (active) and 34.4 µM (active); in experiment [4], 43.1 µM (active); in experiment [5], 34.2 µM (active) and 6.11 µM (active); in experiment [7] it was 1.21 µM (active) and 2.17 µM (active). The Potency result in experiment [2], in experiment [3] and in experiment [8] was “inactive” in each case.

Take `CC1(C)C(=O)N(CO)C(=O)N1CO`: the Potency entry in experiment [1], in experiment [2], in experiment [3], in experiment [4], in experiment [5] and in experiment [6] was “inactive” each time. For the same molecule, the Potency entry in experiment [7] and in experiment [8] was “inactive” in each case.

As for `CCCCN(CCCC)CCC(O)c1cc2c(Cl)cc(Cl)cc2c2cc(C(F)(F)F)ccc12` (stereo unspecified), the Potency result in experiment [1], in experiment [2], in experiment [3], in experiment [4], in experiment [5] and in experiment [6] was “inactive” in each case. Besides, the Potency entry in experiment [8] is “inactive”.
